The values below come from PubChem BioAssay (NCI).

Several values for one entry are separate records, joined by “and”; a condition that tells them apart may be missing. Identical values can stand only once. About 83,000 compounds went through this panel and 20% of them were active in at least one assay; those are over-represented in the sample as a whole.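 The endpoint reported here, percent growth, reads 100 for growth as untreated, 0 for no net growth and -100 for all cells dead.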 Unmarked numbers belong to inactive results. Activity calls are given as the source filed them. How the source made its calls: active means growth percent below 10; inactive means the rest.

The test system of this experiment is MDA-MB-468 breast. The experiment in a line: NCI-60 one-dose screen, 48 h (100 = growth as untreated, 0 = no growth, -100 = all killed). The conditions noted are these: 10 µM unless noted.
For `O=C(O)c1cn(C2CC2)c2cc(N3CCN(Cc4c(O)ccc5ccccc45)CC3)c(F)cc2c1=O`, the growth is 35.1%. Next, `O=C(Nc1cccc2c1C(=O)c1cccc(Nc3cccc4c3C(=O)c3cccc(NC(=O)c5ccccc5)c3C4=O)c1C2=O)c1ccccc1`: 126%; `COc1cc(Nc2cc(O)c3c(=O)cc(-c4ccccc4)oc3c2)cc(OC)c1`: 11.7%; `CCOc1cc(-c2ccc[nH]2)[nH]c1/C=C1\N=C(C)C(C(=O)OC)=C1C`: -86.9% (active). With `O=c1[nH]ccc2nc(N3CCC(O)CC3)nc(Nc3ccc(N4CCOCC4)cc3)c12` the figure was 159%.

`CN1CCN(c2nc(NCCCCNc3ccnc4cc(Cl)ccc34)c3ccccc3n2)CC1`: the growth is 62.4%. With `O=c1oc2ccc(Cl)cc2c(=O)n1-c1cc(C(F)(F)F)cc(C(F)(F)F)c1`, the growth was -8.67% (active). With `CCN(CCN(C)C)C(=O)CNCc1cc(C(N)=O)ccn1` the figure was 101%; with `CCCCCCC(CCCC)COC(=O)c1ccc(Cl)cc1` (stereo not given), 96.2%. Next, `Nc1nc2ncc(CNc3ccc(C(=O)N[C@@H](CCc4nn[nH]n4)C(=O)O)cc3)nc2c(=O)[nH]1`: 93.9% and 98.6%; `COc1ccccc1NC(=O)c1sc2nc3c(cc2c1N)C(=O)CCC3`: 23.4%.

Take `CN(C)c1ccc(/C=C(\C#N)c2cc3ccccc3[nH]2)cc1`: the growth is -3.07% (active). Regarding `O=S(=O)(NCCCNc1cc(-c2c(-c3cccc(O)c3)nc3sccn23)ccn1)c1cccc(Cl)c1`, the growth was 37.2%. Next, `N=c1c(C(=O)OCc2ccccc2)ncc(CCl)n1O`: 68.6%; `NC(=S)NN=C1CCCC1`: 14.1%. With `COc1cc(/C=C2\C(=O)N(CCOc3cc(O)c4c(=O)cc(-c5ccccc5)oc4c3)c3ccccc32)cc(OC)c1O` the figure was 89.6%; with `Clc1ccc2c(NCCCn3ccnc3)c3oc4ccc(Cl)cc4c3nc2c1`, 31.3%; with `C=CCn1c(SCC(=O)Nc2ccc(/C(C)=N\O)cc2)nnc1-c1cc(-c2ccc(OC)cc2)nc2ccccc12`, 17.3%. On to `NC(=O)SCC(=O)NNc1ccccc1`, for which the growth is 92.9%. Next, `O=C(O)c1cn(-c2ccccc2)nc1-c1ccc(O)cc1`: 98.3%; `COc1cc(/C=C/C(=O)c2c(C)nc3ccccc3c2/C=C/c2ccc(C)cc2)cc(OC)c1OC`: 18.9%; `O=C(Nc1ccccc1)Nc1cccc(-n2cc(-c3ccncc3)c(-c3ccc(O)c(Cl)c3)n2)c1`: 54.8%. As to `Cc1cc(=O)oc2cc(O)cc(O)c12`, the growth was 103%. Next, `C=C(C)[C@@H]1CC[C@]2(C)[C@H](C=CC3=C4C[C@@](C)(CO)CC[C@]4(C)CC[C@]32C)[C@@]1(C)CCCN`: -62.1% (active). On to `CCN(CC)CCCNC(=O)c1c2c(n3ccccc13)C(=O)c1ncccc1C2=O`, for which the growth is -70.1% (active).

`CN1CCCc2cc(/C=C3\SC(=S)N(C(Cc4ccc(O)cc4)C(=O)O)C3=O)ccc21` (stereo not given): the growth was 93.6%. With `Brc1ccc(-c2[nH]ncc2-c2c[nH]c3ccccc23)cc1`, the growth was 99.5%.

Regarding `CCN(CC)c1ccc(/C=C2\Oc3ccc(O)c(I)c3C2=O)cc1`, the growth was 61.6%. On to `CCCCCCOc1ccc(C2(Cl)c3ccccc3N(C)c3ccccc32)cc1`, for which the growth is 50.3%. Next, `COc1ccc2nc(C)cc(Nc3ccccc3O)c2c1`: 63.5%; `CCOc1ccccc1-n1c(CN2CCN(C(=O)COc3ccc(CNCCCCCCN4C5CCCC4CC(OC(=O)Nc4cc(C)ccc4OC)C5)cc3)CC2)nc2ccccc2c1=O` (stereo not given): -79.1% (active); `CC(=O)Nc1ccc(S(N)(=O)=O)cc1`: 100% and 97.2%. With `c1cc(OCCN2CCCCC2)ccc1CNc1ccc2nc(CCC3CCCCC3)[nH]c2c1` the figure was 27.4%. In the case of `N#Cc1c(-c2ccc(Cl)cc2)csc1NC(=O)Nc1ccc(Cl)c(C(F)(F)F)c1`, the growth is -9.61% (active). `CC(CC(=O)c1ccccc1)c1ccccc1` (stereo not given): the growth is 96.5%. As for `CCOC(=O)N/N=C\C(C)=N\NC(=O)OCC`, the growth was 114%.

On to `O=C1c2ccc3c4c(ccc(c24)C(=O)N1CCNCc1ccccc1)C(=O)N(CCNCc1ccccc1)C3=O`, for which the growth was -62.9% (active). Next, `S=C1NC2(c3ccccc3)CCC(=S)N2c2ccccc21` (stereo not given): 112%; `NS(=O)(=O)c1ccc(-c2cc(-c3nnc(SCC(=O)Nc4ccc(C(=O)/C=C/c5ccc(Cl)cc5)cc4)n3-c3ccccc3)c3ccccc3n2)cc1`: 84.5%.

For `Nc1nc(CSc2n[nH]c(N)n2)nc(Nc2ccccc2)n1`, the growth was 108%.
